# Reference: publication PMC5540273 (PLoS ONE, 2017)
# Experiments:
# Conditions in all cases: concentration: 1 μM, replicates: in singlicate; n = 1
# STK36 = system: STK36
# STK39 = system: STK39
# SYK = system: SYK
# SgK110 = system: SgK110
# TAK1 = system: T1, TAK1
# T1 construct: gene MAP3K7
# TAOK1 = system: TAOK1
# TAOK2 = system: TAOK2
# TAOK3 = system: TAOK3
# TBK1 = system: TBK1
# TEC = system: TEC
# TESK1 = system: TESK1
# TGFBR1 = system: TGFBR1
# TGFBR2 = system: TGFBR2
# TIE1 = system: TIE1
# TIE2 = system: T2, TIE2
# T2 construct: gene TEK
# TLK1 = system: TLK1
# TLK2 = system: TLK2
# TNIK = system: TNIK
# TNK1 = system: TNK1
# TNK2 = system: TNK2
# 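Further: KINOMEscan kinase panel screen.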
Compound,%Inh (STK36),%Inh (STK39),%Inh (SYK),%Inh (SgK110),%Inh (TAK1),%Inh (TAOK1),%Inh (TAOK2),%Inh (TAOK3),%Inh (TBK1),%Inh (TEC),%Inh (TESK1),%Inh (TGFBR1),%Inh (TGFBR2),%Inh (TIE1),%Inh (TIE2),%Inh (TLK1),%Inh (TLK2),%Inh (TNIK),%Inh (TNK1),%Inh (TNK2)
Cl.Cl.NCC(NCc1ccc(-c2ccnc3[nH]ccc23)s1)c1ccccc1 (stereo not shown) [GSK1321565],0%,5%,23%,8%,44%,26%,0%,0%,8%,0%,18%,15%,0%,9%,0%,0%,0%,0%,0%,0%
Cc1ccc(F)c(C(=O)Nc2cccc(-c3nn4ccccc4c3-c3ccnc(Nc4cccc(F)c4)n3)c2)c1F [GSK361061],99.1%,18%,45%,0%,0%,33%,18%,41%,29%,75%,28%,43%,21%,55%,27%,8%,0%,29%,88%,43%
Oc1cc(Nc2ccnc3cc(I)ccc23)ccc1F [GW552771],0%,21%,19%,0%,0%,0%,0%,0%,0%,12%,13%,62%,99.9%,0%,0%,10%,0%,47%,4%,2%
COCCOCCOc1cc2ncc3c4ccc(C#N)cc4[nH]c3c2cc1OC,22%,0%,5%,0%,88%,0%,12%,0%,89%,0%,18%,0%,0%,0%,0%,0%,0%,87%,0%,9%
O=C(Nc1n[nH]c2nc(-c3ccc(O)cc3)ccc12)C1CC1 [SB-710363],15%,18%,25%,0%,21%,98.9%,79%,95.9%,19%,0%,0%,0%,0%,0%,11%,18%,0%,95.1%,0%,0%
C[C@@H](Oc1cc(-n2cnc3cc(-c4ccnc(NCCS(C)(=O)=O)c4)ccc32)sc1C(N)=O)c1ccccc1Cl [GSK907232],0%,13%,80%,0%,0%,0%,0%,0%,5%,4%,28%,5%,0%,78%,56%,0%,0%,36%,17%,33%
FC(F)(F)c1ccc(/C=C/c2cncnc2Nc2ccc3[nH]c(Cc4ccccc4)nc3c2)cc1 [GW709199],0%,0%,10%,9%,0%,0%,0%,0%,36%,14%,2%,28%,0%,0%,15%,0%,0%,0%,0%,0%
Nc1n[nH]c2cnc(-c3ccccc3)cc12 [SB-642124],0%,0%,0%,50%,0%,51%,9%,7%,1%,68%,22%,27%,58%,100%,0%,25%,0%,39%,0%,38%
COc1ccc(Nc2nccc(NCCNC(=O)c3cc4ccccc4s3)n2)cc1 [GSK1379896],0%,3%,2%,24%,0%,0%,0%,0%,2%,0%,0%,0%,0%,0%,0%,0%,0%,0%,0%,4%
COc1ccc(CNC(=O)NC2CCN(c3ccnc(Nc4ccc(F)cc4)n3)CC2)cc1 [GSK1379788],0%,0%,21%,0%,0%,0%,0%,0%,2%,0%,2%,18%,0%,0%,0%,0%,0%,0%,9%,2%
COc1cc(Nc2nccc(N3CCC(NC(=O)c4cc5ccccc5s4)C3)n2)cc(OC)c1OC (stereo not shown) [GSK1379760],32%,0%,52%,0%,12%,0%,0%,0%,3%,10%,9%,0%,0%,35%,0%,8%,18%,0%,0%,15%
O=C(Nc1cccc(-c2nn3ncccc3c2-c2ccnc(Nc3ccccc3)n2)c1)c1c(F)cccc1F [GSK198271],100%,0%,37%,0%,0%,90%,93.2%,97.3%,0%,95.4%,24%,0%,0%,45%,25%,22%,0%,32%,97.4%,51%
COc1cccc(C(=O)Nc2cccc(Oc3ccc4nc(NC(=O)C5CC5)cn4n3)c2)c1,0%,0%,12%,0%,0%,34%,58%,0%,48%,9%,0%,0%,40%,84%,67%,4%,0%,54%,48%,5%
Cl.c1ccc(-c2ccc3c(Nc4ccc5[nH]ncc5c4)ccnc3c2)nc1 [GW440137],0%,6%,27%,6%,0%,0%,0%,0%,21%,0%,63%,31%,50%,1%,0%,15%,5%,18%,2%,8%
CC(=O)Nc1nc2cnc(Nc3cc(NC(=O)c4cccc(C5(C#N)CC5)c4Cl)ccc3C)nc2s1,0%,0%,5%,19%,3%,0%,0%,0%,0%,0%,0%,4%,0%,7%,8%,14%,0%,16%,88%,0%
CN(c1ccc(NC(=O)Nc2cc(C(F)(F)F)ccc2F)cc1)c1ccnc(Nc2ccc(S(N)(=O)=O)cc2)n1 [GW809893],0%,0%,91.9%,0%,60%,53%,86%,79%,29%,0%,75%,0%,6%,94.3%,99.6%,0%,0%,81%,54%,0%
COc1cccc(NC(=O)NC2CCN(c3ccnc(Nc4cc(OC)c(OC)c(OC)c4)n3)C2)c1 (stereo not shown) [GSK1379763],0%,0%,28%,0%,0%,0%,0%,0%,38%,5%,1%,4%,0%,28%,0%,10%,0%,0%,0%,9%
CC(=O)N1CCN(c2ccc(Nc3nccc(-c4sc(C(C)C)nc4-c4cccc(NS(=O)(=O)c5cccc(Cl)c5)c4)n3)cn2)CC1 [GSK1660437],99.8%,19%,61%,0%,41%,0%,0%,3%,2%,21%,66%,76%,79%,76%,96.8%,0%,0%,10%,95.6%,28%
Fc1ccc(-c2ncn(C3CCNCC3)c2-c2ccnc(Oc3ccc(-c4ccccc4)cc3)n2)cc1 [SB-245391],8%,14%,0%,0%,42%,28%,6%,20%,8%,5%,19%,59%,16%,46%,31%,3%,35%,11%,10%,0%
Cl.NC(=O)c1cccc(Nc2nccc(Nc3ccc(Oc4c(Cl)cccc4Cl)c(Cl)c3)n2)c1 [GW659009],0%,0%,0%,0%,1%,9%,0%,8%,0%,0%,0%,0%,29%,33%,0%,0%,0%,0%,36%,0%
